From PMC7862700, “An all-to-all approach to the identification of sequence-specific readers for epigenetic DNA modifications on cytosine”

Tests used:
Assay in all cases: DAPPL (digital affinity profiling via proximity ligation, sequencing); 10 mM Tris-HCl pH 7.5, 50 mM NaCl, 1 mM DTT, 4% glycerol, room temperature, 30 min; GST-TFs on glutathione beads, 16-mer random dsDNA library, 0.1% formaldehyde crosslink after washing; high values mean tight binding
[1] = target: T1, FLI1 (Homo sapiens, UniProt Q01543 1-452); details: protein: recombinant; tags: N-terminal GST; dsDNA, one strand shown
T1 sequence: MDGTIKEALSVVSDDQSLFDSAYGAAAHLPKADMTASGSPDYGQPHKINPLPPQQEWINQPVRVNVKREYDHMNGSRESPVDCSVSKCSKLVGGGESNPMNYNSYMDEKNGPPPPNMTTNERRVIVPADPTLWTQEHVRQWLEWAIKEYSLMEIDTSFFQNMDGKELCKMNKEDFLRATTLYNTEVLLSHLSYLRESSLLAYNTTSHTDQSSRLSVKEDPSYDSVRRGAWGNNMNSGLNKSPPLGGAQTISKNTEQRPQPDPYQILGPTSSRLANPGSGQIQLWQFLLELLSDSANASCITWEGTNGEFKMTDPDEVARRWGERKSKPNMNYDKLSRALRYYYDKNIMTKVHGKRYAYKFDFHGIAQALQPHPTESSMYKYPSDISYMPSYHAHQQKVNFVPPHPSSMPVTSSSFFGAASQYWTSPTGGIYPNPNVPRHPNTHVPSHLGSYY
Procedure, shortened: (§1)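 Each value of binding signal is a hexamer's read frequency for a factor divided by the same hexamer's frequency in the tag-only sample. Barcoded, bead-captured GST fusions of human transcription factors made in yeast were pooled with that sample and incubated with 200 nmole of a random double-stranded 16-mer DNA library in Tris/NaCl/DTT/glycerol buffer at room temperature for 30 min. Washing, 0.1% formaldehyde crosslinking, proximity ligation, PCR and Illumina NextSeq500 sequencing followed.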

[2] = target: T2, ELK1 (Homo sapiens, UniProt P19419 1-428); details: protein: recombinant; tags: N-terminal GST; dsDNA, one strand shown
T2 sequence: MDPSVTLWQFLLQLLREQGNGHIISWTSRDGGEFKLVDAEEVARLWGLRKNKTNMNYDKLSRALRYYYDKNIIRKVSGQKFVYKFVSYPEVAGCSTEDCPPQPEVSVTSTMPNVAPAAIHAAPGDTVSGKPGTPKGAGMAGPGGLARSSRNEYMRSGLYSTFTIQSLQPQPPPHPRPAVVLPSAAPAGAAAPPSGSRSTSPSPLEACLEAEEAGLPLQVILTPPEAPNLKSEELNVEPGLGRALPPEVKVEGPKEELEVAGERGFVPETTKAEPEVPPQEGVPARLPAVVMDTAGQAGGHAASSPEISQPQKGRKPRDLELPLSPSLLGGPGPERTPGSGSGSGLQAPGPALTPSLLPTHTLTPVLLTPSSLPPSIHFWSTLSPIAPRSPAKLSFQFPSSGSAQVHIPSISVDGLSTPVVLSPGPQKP
Procedure, shortened: as §1

[3] = target: T3, GABPA (Homo sapiens, UniProt Q06546 1-454); details: protein: recombinant; tags: N-terminal GST; dsDNA, one strand shown
T3 sequence: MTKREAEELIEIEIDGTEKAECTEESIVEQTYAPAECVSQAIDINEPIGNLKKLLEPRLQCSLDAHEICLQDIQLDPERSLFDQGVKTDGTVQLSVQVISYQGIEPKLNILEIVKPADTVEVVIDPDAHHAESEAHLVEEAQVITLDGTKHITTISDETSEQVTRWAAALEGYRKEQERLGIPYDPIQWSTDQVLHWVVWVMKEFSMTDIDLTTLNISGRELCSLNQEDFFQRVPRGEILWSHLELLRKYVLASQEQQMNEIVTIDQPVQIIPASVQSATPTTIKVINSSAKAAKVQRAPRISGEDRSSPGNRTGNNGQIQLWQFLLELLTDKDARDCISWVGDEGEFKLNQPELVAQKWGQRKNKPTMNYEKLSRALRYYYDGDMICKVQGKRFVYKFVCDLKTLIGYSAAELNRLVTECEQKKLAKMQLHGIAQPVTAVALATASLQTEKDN
Procedure, shortened: as §1

[4] = target: T4, ERG (Homo sapiens, UniProt P11308 1-479); details: protein: recombinant; tags: N-terminal GST; dsDNA, one strand shown
T4 sequence: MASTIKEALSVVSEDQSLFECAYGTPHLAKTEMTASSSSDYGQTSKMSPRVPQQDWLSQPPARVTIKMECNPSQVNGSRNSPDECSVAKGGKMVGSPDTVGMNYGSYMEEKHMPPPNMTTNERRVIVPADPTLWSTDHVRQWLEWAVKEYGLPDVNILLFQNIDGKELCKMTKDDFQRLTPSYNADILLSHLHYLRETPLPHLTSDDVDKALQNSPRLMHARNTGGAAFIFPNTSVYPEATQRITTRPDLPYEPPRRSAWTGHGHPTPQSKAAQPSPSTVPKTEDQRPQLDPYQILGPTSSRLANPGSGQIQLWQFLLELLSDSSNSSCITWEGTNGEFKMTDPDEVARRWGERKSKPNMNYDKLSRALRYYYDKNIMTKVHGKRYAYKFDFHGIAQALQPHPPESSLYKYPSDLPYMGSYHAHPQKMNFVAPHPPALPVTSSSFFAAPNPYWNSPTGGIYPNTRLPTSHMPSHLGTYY
Procedure, shortened: as §1

[5] = target: ELF1 (Homo sapiens, UniProt P32519 1-619); details: protein: recombinant; tags: N-terminal GST; dsDNA, one strand shown
Chain of ELF1 (P32519 whole entry): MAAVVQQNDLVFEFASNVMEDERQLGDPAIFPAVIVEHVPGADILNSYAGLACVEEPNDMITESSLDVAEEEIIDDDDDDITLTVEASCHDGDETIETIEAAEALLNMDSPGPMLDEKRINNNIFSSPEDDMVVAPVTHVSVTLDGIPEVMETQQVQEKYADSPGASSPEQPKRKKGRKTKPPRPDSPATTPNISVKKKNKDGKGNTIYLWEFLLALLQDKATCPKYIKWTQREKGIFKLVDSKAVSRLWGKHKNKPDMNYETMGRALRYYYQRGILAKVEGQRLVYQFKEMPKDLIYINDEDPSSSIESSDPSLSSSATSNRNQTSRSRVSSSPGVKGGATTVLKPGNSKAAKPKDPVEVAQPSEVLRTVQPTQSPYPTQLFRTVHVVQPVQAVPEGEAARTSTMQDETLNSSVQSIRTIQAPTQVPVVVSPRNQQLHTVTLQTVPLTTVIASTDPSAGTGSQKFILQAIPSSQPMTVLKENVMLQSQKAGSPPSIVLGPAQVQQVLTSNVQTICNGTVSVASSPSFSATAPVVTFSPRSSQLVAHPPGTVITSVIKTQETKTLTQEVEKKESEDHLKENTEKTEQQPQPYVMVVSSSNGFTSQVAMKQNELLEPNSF
Procedure, shortened: as §1

[6] = target: T5, EHF (Homo sapiens, UniProt Q9NZC4 1-300); details: protein: recombinant; tags: N-terminal GST; dsDNA, one strand shown
T5 sequence: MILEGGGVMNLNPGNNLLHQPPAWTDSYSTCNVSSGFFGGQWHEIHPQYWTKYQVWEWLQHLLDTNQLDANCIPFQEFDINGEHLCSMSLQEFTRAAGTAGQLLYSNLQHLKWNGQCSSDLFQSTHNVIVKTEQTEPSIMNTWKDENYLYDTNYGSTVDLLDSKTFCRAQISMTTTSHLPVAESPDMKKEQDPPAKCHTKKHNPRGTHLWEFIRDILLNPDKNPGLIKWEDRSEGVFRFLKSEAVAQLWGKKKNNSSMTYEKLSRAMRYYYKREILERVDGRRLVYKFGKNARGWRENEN
Procedure, shortened: as §1

[7] = target: SPI1 (Homo sapiens, UniProt P17947 1-270); details: protein: recombinant; tags: N-terminal GST; dsDNA, one strand shown
Procedure, shortened: as §1

[8] = target: SPIB (Homo sapiens, UniProt Q01892 1-262); details: protein: recombinant; tags: N-terminal GST; dsDNA, one strand shown
Chain of SPIB (Q01892 whole entry): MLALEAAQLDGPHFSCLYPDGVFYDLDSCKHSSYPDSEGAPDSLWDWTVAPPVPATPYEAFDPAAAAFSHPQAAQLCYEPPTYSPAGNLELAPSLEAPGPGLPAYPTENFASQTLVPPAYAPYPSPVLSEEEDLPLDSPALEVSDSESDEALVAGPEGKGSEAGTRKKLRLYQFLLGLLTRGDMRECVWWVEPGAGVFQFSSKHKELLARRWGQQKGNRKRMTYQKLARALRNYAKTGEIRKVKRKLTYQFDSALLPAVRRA
Procedure, shortened: as §1

[9] = target: T6, ELK3 (Homo sapiens, UniProt P41970 1-407); details: protein: recombinant; tags: N-terminal GST; dsDNA, one strand shown
T6 sequence: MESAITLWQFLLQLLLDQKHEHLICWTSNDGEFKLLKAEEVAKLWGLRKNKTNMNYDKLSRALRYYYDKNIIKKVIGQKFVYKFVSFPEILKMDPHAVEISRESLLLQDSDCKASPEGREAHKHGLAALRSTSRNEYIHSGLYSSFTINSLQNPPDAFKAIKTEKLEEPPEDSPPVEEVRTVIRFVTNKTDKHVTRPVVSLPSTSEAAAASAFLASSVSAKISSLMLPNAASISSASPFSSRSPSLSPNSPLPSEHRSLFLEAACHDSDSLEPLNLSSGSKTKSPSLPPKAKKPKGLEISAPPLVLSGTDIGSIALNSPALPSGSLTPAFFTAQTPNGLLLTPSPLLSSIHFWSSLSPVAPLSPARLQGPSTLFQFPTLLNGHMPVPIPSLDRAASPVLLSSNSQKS
Procedure, shortened: as §1

[10] = target: T7, FEV (Homo sapiens, UniProt Q99581 1-238); details: protein: recombinant; tags: N-terminal GST; dsDNA, one strand shown
T7 sequence: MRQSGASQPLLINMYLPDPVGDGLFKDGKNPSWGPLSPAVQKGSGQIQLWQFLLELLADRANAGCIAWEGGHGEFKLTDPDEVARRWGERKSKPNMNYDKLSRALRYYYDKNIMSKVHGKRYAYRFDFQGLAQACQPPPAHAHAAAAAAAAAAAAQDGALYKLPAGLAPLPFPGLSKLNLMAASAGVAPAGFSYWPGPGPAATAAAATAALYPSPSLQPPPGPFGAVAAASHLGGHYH
Procedure, shortened: as §1

[11] = target: ETV5 (Homo sapiens, UniProt P41161 1-510); details: protein: recombinant; tags: N-terminal GST; dsDNA, one strand shown
Chain of ETV5 (P41161 whole entry): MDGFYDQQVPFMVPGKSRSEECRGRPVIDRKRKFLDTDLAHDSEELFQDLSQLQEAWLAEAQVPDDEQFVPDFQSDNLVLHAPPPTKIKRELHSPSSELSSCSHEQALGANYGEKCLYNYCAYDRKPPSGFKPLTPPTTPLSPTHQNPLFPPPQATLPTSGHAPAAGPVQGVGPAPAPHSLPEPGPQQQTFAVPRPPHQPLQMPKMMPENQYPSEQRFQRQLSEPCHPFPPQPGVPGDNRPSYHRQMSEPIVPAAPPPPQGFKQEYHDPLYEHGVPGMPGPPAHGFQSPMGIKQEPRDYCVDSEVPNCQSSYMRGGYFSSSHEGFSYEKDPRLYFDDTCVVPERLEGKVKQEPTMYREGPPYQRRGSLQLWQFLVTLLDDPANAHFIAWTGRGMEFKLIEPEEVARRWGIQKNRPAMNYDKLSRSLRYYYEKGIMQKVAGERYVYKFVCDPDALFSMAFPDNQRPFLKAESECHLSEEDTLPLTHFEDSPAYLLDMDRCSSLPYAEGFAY
Procedure, shortened: as §1

[12] = target: HSF1 (Homo sapiens, UniProt Q00613 1-529); details: protein: recombinant; tags: N-terminal GST; chain copies: 3; dsDNA, one strand shown
Chain of HSF1 (Q00613 whole entry): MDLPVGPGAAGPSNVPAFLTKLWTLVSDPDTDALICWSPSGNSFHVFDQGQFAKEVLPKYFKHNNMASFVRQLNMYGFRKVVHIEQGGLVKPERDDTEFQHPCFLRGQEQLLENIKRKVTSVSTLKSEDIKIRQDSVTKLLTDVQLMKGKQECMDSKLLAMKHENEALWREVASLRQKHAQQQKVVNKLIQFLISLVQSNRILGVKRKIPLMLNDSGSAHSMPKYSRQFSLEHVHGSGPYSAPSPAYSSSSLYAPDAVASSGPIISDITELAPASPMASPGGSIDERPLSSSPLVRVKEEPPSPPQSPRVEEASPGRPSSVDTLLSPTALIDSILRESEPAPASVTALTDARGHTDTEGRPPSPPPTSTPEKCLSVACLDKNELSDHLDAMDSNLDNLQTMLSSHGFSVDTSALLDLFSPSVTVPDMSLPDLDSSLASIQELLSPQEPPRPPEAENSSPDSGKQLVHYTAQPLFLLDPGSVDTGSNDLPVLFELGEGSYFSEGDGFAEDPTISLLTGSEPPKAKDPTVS
Procedure, shortened: as §1

[13] = target: T8, SPIC (Homo sapiens, UniProt Q8N5J4 1-248); details: protein: recombinant; tags: N-terminal GST; dsDNA, one strand shown
T8 sequence: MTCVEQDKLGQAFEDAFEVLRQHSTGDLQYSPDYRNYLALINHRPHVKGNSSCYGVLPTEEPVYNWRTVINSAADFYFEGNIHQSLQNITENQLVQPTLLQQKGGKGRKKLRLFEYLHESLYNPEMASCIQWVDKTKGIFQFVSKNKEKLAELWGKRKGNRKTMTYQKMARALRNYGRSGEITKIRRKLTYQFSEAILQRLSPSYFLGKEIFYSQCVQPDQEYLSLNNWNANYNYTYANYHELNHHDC
Procedure, shortened: as §1

[14] = target: ELF4 (Homo sapiens, UniProt Q99607 1-663); details: protein: recombinant; tags: N-terminal GST; dsDNA, one strand shown
Chain of ELF4 (Q99607 whole entry): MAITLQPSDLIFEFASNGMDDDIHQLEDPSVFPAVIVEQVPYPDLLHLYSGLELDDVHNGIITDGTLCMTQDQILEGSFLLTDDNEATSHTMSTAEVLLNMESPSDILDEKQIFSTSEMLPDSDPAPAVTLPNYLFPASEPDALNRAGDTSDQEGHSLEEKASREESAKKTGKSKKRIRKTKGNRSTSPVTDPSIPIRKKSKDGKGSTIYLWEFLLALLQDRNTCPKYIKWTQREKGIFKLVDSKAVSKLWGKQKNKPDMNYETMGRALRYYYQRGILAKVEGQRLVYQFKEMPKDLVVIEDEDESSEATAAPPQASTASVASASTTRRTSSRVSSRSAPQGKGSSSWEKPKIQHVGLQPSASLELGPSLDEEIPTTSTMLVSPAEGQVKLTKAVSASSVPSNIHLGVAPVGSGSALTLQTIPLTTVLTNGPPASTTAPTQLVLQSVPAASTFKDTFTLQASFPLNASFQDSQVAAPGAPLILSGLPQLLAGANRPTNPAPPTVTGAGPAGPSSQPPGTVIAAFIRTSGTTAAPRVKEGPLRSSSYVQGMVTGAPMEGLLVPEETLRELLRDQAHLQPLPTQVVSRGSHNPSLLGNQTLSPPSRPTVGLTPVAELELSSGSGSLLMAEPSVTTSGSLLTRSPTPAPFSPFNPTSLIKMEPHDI
Procedure, shortened: as §1

[15] = target: T9, ELK4 (Homo sapiens, UniProt P28324-2 1-405); details: protein: recombinant; tags: N-terminal GST; dsDNA, one strand shown
T9 sequence: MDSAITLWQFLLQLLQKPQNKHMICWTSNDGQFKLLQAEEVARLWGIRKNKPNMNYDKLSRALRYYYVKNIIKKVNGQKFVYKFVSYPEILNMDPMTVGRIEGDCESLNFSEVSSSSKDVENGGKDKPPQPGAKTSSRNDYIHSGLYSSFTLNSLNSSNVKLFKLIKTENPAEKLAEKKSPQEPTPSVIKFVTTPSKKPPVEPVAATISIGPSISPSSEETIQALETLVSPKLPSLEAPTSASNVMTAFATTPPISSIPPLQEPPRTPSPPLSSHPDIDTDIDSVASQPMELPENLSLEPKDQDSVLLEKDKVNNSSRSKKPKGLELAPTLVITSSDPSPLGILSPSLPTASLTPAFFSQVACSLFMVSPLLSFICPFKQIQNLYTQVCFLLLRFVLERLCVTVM
Procedure, shortened: as §1

[16] = target: T10, ETV2 (Homo sapiens, UniProt O00321 1-342); details: protein: recombinant; tags: N-terminal GST; dsDNA, one strand shown
T10 sequence: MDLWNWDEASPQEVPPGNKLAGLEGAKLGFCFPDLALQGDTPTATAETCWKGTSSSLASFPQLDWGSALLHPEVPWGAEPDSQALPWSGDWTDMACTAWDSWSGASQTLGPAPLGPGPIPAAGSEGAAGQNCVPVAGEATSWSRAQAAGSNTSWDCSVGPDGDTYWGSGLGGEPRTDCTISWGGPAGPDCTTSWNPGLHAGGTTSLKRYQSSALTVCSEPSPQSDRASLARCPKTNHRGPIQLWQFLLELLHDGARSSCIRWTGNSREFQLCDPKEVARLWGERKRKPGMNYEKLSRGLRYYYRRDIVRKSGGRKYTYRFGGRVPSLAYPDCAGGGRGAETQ
Procedure, shortened: as §1

[17] = target: T11, ELF3 (Homo sapiens, UniProt P78545 1-371); details: protein: recombinant; tags: N-terminal GST; dsDNA, one strand shown
T11 sequence: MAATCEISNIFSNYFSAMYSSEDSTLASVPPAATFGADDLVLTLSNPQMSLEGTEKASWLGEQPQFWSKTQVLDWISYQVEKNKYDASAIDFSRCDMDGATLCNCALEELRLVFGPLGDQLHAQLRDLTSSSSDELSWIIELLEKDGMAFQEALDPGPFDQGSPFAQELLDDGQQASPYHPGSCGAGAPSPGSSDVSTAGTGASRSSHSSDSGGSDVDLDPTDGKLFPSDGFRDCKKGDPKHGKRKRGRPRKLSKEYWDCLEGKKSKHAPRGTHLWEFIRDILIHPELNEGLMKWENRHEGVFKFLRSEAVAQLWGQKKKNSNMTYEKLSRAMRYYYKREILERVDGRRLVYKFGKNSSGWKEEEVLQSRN
Procedure, shortened: as §1

[18] = target: CRX (Homo sapiens, UniProt O43186 1-299); details: protein: recombinant; tags: N-terminal GST; dsDNA, one strand shown
Chain of CRX (O43186 whole entry): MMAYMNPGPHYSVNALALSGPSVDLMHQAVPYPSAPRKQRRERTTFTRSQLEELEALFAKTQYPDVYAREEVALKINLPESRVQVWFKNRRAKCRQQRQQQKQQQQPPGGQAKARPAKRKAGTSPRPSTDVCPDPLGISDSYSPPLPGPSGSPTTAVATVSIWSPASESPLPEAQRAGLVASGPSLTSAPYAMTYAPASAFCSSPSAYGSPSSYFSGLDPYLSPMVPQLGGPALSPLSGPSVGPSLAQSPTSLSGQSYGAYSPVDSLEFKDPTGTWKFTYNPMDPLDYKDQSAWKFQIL
Procedure, shortened: as §1

[19] = target: ETV1 (Homo sapiens, UniProt P50549 1-477); details: protein: recombinant; tags: N-terminal GST; dsDNA, one strand shown
Chain of ETV1 (P50549 whole entry): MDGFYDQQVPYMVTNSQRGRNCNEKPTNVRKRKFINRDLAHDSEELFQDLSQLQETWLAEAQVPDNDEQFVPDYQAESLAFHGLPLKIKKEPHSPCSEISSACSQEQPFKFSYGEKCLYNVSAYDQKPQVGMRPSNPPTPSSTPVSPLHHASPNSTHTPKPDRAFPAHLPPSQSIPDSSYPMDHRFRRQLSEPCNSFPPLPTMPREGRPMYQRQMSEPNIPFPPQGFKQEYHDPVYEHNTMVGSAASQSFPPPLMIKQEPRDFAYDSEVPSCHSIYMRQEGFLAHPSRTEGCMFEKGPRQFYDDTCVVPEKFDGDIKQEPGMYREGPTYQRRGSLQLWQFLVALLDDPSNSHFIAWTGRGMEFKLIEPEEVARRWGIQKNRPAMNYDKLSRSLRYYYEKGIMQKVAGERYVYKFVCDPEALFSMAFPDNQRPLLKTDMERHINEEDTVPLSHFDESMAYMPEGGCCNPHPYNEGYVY
Procedure, shortened: as §1

CACGTT
binding signal [1]: 1.28 fold enrichment (6-mer frequency, TF over GST control) | binding signal [2]: 1.35 fold enrichment (6-mer frequency, TF over GST control) | binding signal [3]: 1.3 fold enrichment (6-mer frequency, TF over GST control) | binding signal [4]: 1.28 fold enrichment (6-mer frequency, TF over GST control) | binding signal [5]: 1.29 fold enrichment (6-mer frequency, TF over GST control) | binding signal [6]: 1.24 fold enrichment (6-mer frequency, TF over GST control) | binding signal [7]: 1.3 fold enrichment (6-mer frequency, TF over GST control) | binding signal [8]: 1.21 fold enrichment (6-mer frequency, TF over GST control) | binding signal [9]: 1.25 fold enrichment (6-mer frequency, TF over GST control) | binding signal [10]: 1.26 fold enrichment (6-mer frequency, TF over GST control) | binding signal [11]: 1.3 fold enrichment (6-mer frequency, TF over GST control) | binding signal [12]: 1.11 fold enrichment (6-mer frequency, TF over GST control) | binding signal [13]: 1.33 fold enrichment (6-mer frequency, TF over GST control) | binding signal [14]: 1.31 fold enrichment (6-mer frequency, TF over GST control) | binding signal [15]: 1.29 fold enrichment (6-mer frequency, TF over GST control) | binding signal [16]: 1.36 fold enrichment (6-mer frequency, TF over GST control) | binding signal [17]: 1 fold enrichment (6-mer frequency, TF over GST control) | binding signal [18]: 1.08 fold enrichment (6-mer frequency, TF over GST control) | binding signal [19]: 1.21 fold enrichment (6-mer frequency, TF over GST control)
